# Laboratory results: PubChem BioAssay AID841 (Emory University Molecular Libraries Screening Center, 2007)
# Among all 140,000 compounds or so, about 2,100 (1.5%) were called active. Many of the other results were omitted from the sample, so actives are more common in it than they were. Unmarked numbers belong to inactive results. No stated cut-off is given here; in the data, active means protection mostly above about 24% (no sharp cut-off); inactive means mostly below about 26%.
# Assay: compounds protecting cells from measles virus cytopathic effect, primary screen, measles RdRp inhibitor project, single point, MLSMR library, absorbance (AID 841)
# Conditions: Measles virus-infected cells, CPE protection, at 4 µM, stronger effect = higher value
row,Structure (SMILES),protection (pct of control)
1,CC(=O)N1C(C)c2ccccc2C(C)(C)CC12CCCCC2 (centres undefined),1.83%
2,COc1ccc(OC)c(-n2nnnc2SCC(=O)Nc2cc(C)ccc2OC)c1,17.2%
3,CCCCOc1ccc(C(=O)NN2CCN(C)CC2)cc1,24.4%
4,CCc1ccc(Oc2coc3cc(OC(=O)c4cc5ccccc5oc4=O)ccc3c2=O)cc1,5.53%
5,N#CCSc1nc2c(c(=O)n1Cc1ccccc1)C1(CCCC1)Cc1ccccc1-2,1.58%
6,C=CCn1c(=N)n(CC(O)COc2ccc(OC)cc2)c2ccccc21 (centres undefined),19.9%
7,COc1ccc(-n2c(C)cc(C(=O)COC(=O)c3cc(OC)c(OC)cc3NC(=O)c3cccs3)c2C)cc1,5.86%
8,Fc1ccc(CNCc2ccc(Br)cc2)cc1,8.72%
9,CC(C)(C)c1ccc(NC(=O)COC(=O)CCc2nc3ccccc3c(=O)[nH]2)cc1,4.79%
10,CC1CCCN(S(=O)(=O)c2ccc(N(C(=O)c3cnccn3)C(C(=O)NC3CCCCC3)c3cccs3)cc2)C1 (centres undefined),5.77%
11,NC(=O)Cc1ccc2sc(-c3ccccc3)nc2c1,30.1%
12,COc1ccc(NC(=O)Nc2ccc3nc(C)c(C)nc3c2)cc1,2.45%
13,COc1cc2c(cc1/C=C1/NC(=O)N(c3ccccc3)C1=O)OCO2,22.7%
14,CCCc1cc(=O)[nH]c(SCc2cc(=O)oc3c(C)c(C)ccc23)n1,29.1%
15,CCCc1cc(=O)n2[nH]c(SCc3ccccc3)nc2n1,90% (active)
16,c1n[nH]c(NCc2ccc3c(c2)OCO3)n1,47.6% (active)
17,CCOc1cc(/C=N/O)ccc1OCc1ccccc1F,36.5% (active)
18,CCCCc1ccc(NC(=S)N2CCCC(CO)C2)cc1 (centres undefined),11.5%
19,CCOC(=O)CNC(=O)CSc1nnnn1-c1cc(C)ccc1C,4.67%
20,Cc1ccc(N/C=C/C(=O)c2ccccc2)cc1C,11.4%
21,O=C(NC(CC(=O)N1CCN(c2ccccc2)CC1)c1ccccc1)c1ccccc1Cl (centres undefined),5.39%
22,CCn1c2ccccc2c2cc(NC(=O)COC(=O)c3ccccc3Br)ccc21,15.5%
23,O=C(NC(=S)Nc1cc(C(F)(F)F)ccc1N1CCOCC1)c1ccc(-c2cccc(Cl)c2)o1,1.76%
24,O=C(CNC(=O)C(c1ccccc1)c1ccccc1)N/N=C\c1ccc2c(c1)OCO2,17.5%

row,Structure (SMILES),protection (pct of control)
1,COc1ccc(-c2csc(NC(=O)CCCc3cccs3)n2)cc1,37.9%
2,CCOC(=O)c1c(C)nc(-c2ccccc2)nc1NC(=O)C(C)C,92.6% (active)
3,Cc1ccc(S(=O)(=O)N2CCOCC2)cc1C(=O)NC(=S)N(Cc1ccccc1)C(C)C,21.7%
4,Cc1ccc(-c2cc(N)on2)cc1,16.5%
5,COCCCNC(=S)NC(=O)c1ccc([N+](=O)[O-])cc1,65.1% (active)
6,O=C(COC(=O)/C=C/c1nc2ccccc2s1)Nc1ccccc1Oc1ccccc1,1.41%
7,CCCC(C)C(=O)OCC(=O)Nc1c(Br)cc(C)cc1Br (centres undefined),5.66%
8,CCOC(=O)c1c(-c2ccccc2)csc1NC(=S)NC(=O)c1ccccc1,9.01%
9,CCCCNS(=O)(=O)c1ccc2nc(SCC(=O)Nc3cc(C)cc(C)c3)[nH]c2c1,6.86%
10,COc1cc(-c2cc(C(=O)OCC(=O)Nc3ccc4c(c3)OCO4)c3ccccc3n2)cc(OC)c1OC,4.84%
11,O=C(/C=C/Nc1ccccc1)c1cnc(-c2ccccc2)s1,62.4% (active)
12,O=C(Cc1ccc(-n2c(=O)[nH]c3ccccc3c2=O)cc1)N1CCN(c2cccc(Cl)c2)CC1,2.23%
13,CCOc1cc(C2C(C(=O)OC)=CN(C3CCCC3)C=C2C(=O)OC)cc(Br)c1O,8.51%
14,Cc1cccc(Nc2nc3c(S(=O)(=O)c4ccccc4)nnn3c3ccccc23)c1C,4.8%
15,CCCc1ccc(-c2csc(NC(=O)Cc3cccs3)n2)cc1,25%
16,COc1ccc(OC)c(/C=N/NC(=O)CSc2nnc(C)n2-c2ccccc2)c1,6.95%
17,O=C(/C=C/c1cccc([N+](=O)[O-])c1)NCCSCc1ccco1,4%
18,COc1ccc(S(=O)(=O)N2CCCC2)c(C)c1C,7.99%
19,COc1ccc(-c2csc3ncnc(Oc4ccc5c(C)cc(=O)oc5c4)c23)cc1,6.48%
20,O=C(C/C(=N\NC(=O)c1ccccc1Br)C(F)(F)F)c1cccs1,9.78%
21,CCNC(=S)N1CCN(C(=O)c2ccco2)CC1,9.63%
22,O=C1CCCC2=C1C(c1ccccc1)n1c(s/c(=C/c3cccc(F)c3)c1=O)=N2 (centres undefined),48.1% (active)
23,Cc1ccc(NC(=O)CN(C)Cc2ccc(F)cc2)c([N+](=O)[O-])c1,64.2% (active)
24,O=C(NNC1CC(=O)N(c2cccc(Cl)c2)C1=O)c1cccnc1 (centres undefined),8.5%

row,Structure (SMILES),protection (pct of control)
1,Cc1ccc(S(=O)(=O)NCC(=O)N(CC(=O)NC2CCCCC2)Cc2ccco2)cc1,39.7%
2,O=C(N/N=C\c1ccc(Br)cc1)c1ccc(Cn2cccn2)o1,5.4%
3,CCOC(=O)c1c(NC(=S)NC(=O)c2ccco2)sc2c1CCCC2,37%
4,CCOc1ccc(Br)cc1CSC(=N)N,25.8% (active)
5,Nc1nc(NC(=O)/C=C/c2ccccc2)nn1-c1ccccc1,3.85%
6,Cc1ccc(-c2csc(SCC(=O)Nc3cc(C)on3)n2)cc1,7.27%
7,Cc1ccccc1N(C(=O)Cc1cccs1)C(C(=O)NC1CCCCC1)c1cn(C)nc1C (centres undefined),20.1%
8,CCCCCCCCCOC1OC(CO)C(O)C(O)C1NC(C)=O (centres undefined),19.9%
9,COc1ccc(OC)c(C2C3=C(N=c4s/c(=C\c5cccc(O)c5)c(=O)n42)c2ccccc2CC3)c1 (centres undefined),10.7%
10,COc1ccc(NC(=O)CSc2nnc(-c3cccs3)n2Cc2ccco2)cc1OC,5.61%
11,CN(C)/C(=N\OC(=O)c1ccccc1)c1nonc1N,10.6%
12,O=C(Nc1cccc(S(=O)(=O)N2CCCCC2)c1)c1ccc2c(c1)OCO2,8.22%
13,CCc1c(C)sc(NC(=O)/C=C/c2ccc3c(c2)OCO3)c1C(=O)OC,3.56%
14,CC(=O)COc1ccc2c(-c3ccccc3)cc(=O)oc2c1,68.7% (active)
15,COCCCNC(=S)NC(=O)c1ccccc1,11.7%
16,COC(=O)c1ccc(NC(=O)CSc2nnc(Cc3cccn3C)n2-c2ccc(F)cc2)cc1,43.4% (active)
17,COc1ccc(-n2c(C)nc3c(cnn3-c3ccccc3)c2=O)cc1,1.2%
18,O=C(CN1CCc2ccccc21)NC(c1ccccc1)c1ccccc1,11.6%
19,CCC(C)(C)C1CCC(=NNC(=O)c2ccc(Br)o2)CC1 (centres undefined),39% (active)
20,CCOc1cc(C(=O)Nc2c(C)ccc3nsnc23)cc(OCC)c1OCC,37.8% (active)
21,COc1ccc(NC(=O)Cn2c(=O)n(Cc3ccco3)c(=O)c3ccccc32)cc1,4.73%
22,O=C(NC(=S)N1CCN(Cc2ccccc2)CC1)c1ccccc1,18%
23,CCOC(=O)C1=C(N)N(c2ccc(C)cc2)C2=C(C(=O)CCC2)C1c1cccs1 (centres undefined),20.1%
24,CCn1cc(CNC(=O)c2cc([N+](=O)[O-])c(C)c([N+](=O)[O-])c2)cn1,3.52%

row,Structure (SMILES),protection (pct of control)
1,CC(=O)Cc1nsc(NC(=O)c2csc3c2CCCC3)n1,2.51%
2,O=C(/C=C/c1ccc(F)cc1)Nc1cccc(S(=O)(=O)Nc2cccc(C(F)(F)F)c2)c1,9.17%
3,CCc1cccc(CC)c1NC(=O)COc1ccccc1C(=O)c1cc(C#N)c(=O)n(C2CCCCC2)c1,11.3%
4,Cc1nc2ccccc2c2oc(C(=O)NCC3CCCO3)cc12 (centres undefined),13.5%
5,O=C(Cn1c(=O)n(Cc2ccco2)c(=O)c2ccccc21)NCC1CCCO1 (centres undefined),42.5% (active)
6,COc1cc(OC)cc(C(=O)Nc2ncc3c(n2)CC(C)(C)CC3=O)c1,9.7%
7,Cc1noc(/C=C/c2ccco2)c1S(=O)(=O)N1CCC(C(=O)Nc2ccc(Cl)cn2)CC1,7.95%
8,CC1=C(C(=O)Nc2cc(C)ccn2)C(c2cnn(C)c2)C2=C(CC(c3ccccc3)CC2=O)N1 (centres undefined),4.9%
9,Cc1ccc(N=C2NC(=O)c3cccc([N+](=O)[O-])c32)cc1,8.24%
10,Cc1ccc(N2C(=O)C(NC(=O)c3c(F)cccc3F)(C(F)(F)F)C3=C2CC(C)(C)CC3=O)cc1 (centres undefined),5.53%
11,Cc1nc(-c2ccccc2)cn2c1nc1ccccc12,23.6%
12,COC(=O)c1ccc(NCC(=O)c2ccccc2)cc1,2.68%
13,Cc1ccc(-n2ncc3c(Nc4cccc(C(=O)O)c4)ncnc32)cc1,7.56%
14,Cc1ccc(C(C)(C)C)c(OCCCCN2CCCC2)c1,-0.18%
15,O=C(CSc1ccc(-c2ccc(F)cc2)nn1)Nc1ccc2c(c1)OCCO2,9.34%
16,Cc1ccc(NC(=S)N2CCN(c3ncccn3)CC2)cc1C,12.6%
17,Cc1cc(C)c(NC(=O)CS(=O)CC(=O)Nc2cccnc2)c(C)c1 (centres undefined),56.7% (active)
18,CCOc1ccc(/C=N/NC(=O)C(C)Sc2ccccn2)cc1OCC (centres undefined),3.61%
19,CCOC(=O)CNC(=O)/C=C/c1c(Cl)cccc1Cl,1.29%
20,Cc1ccc(-c2csc(NC(=O)Cc3cccs3)n2)cc1C,42.2% (active)
21,O=C(Nc1cccc(NC(=O)N2CCN(c3ccccc3)CC2)c1)N1CCN(c2ccccc2)CC1,27.8%
22,CCCCCC(=O)NC(=S)NNC(=O)c1ccc([N+](=O)[O-])cc1,3.27%
